Compound activity: PubChem, National Center for Advancing Translational Sciences (NCATS)
Many of the other results were omitted from the sample, so hits are more common in it than they were.
TbPYK inhibitor: qHTS of Trypanosoma Brucei Inhibitors | TbPYK enzyme, Kinase-Glo Plus ATP luminescence, 45 min | Potency, µM (top dose mostly 76.8 µM), for the others: top-dose activity, negative = inhibition, actives largely listed as inhibitors | actives 0.12% (n = 410,000) | AID 624173, 2012; note: potency is the fitted concentration of half-maximal effect; % is set by controls: 0 for no effect and ±100 for the full control effect; nearly all actives have a fitted effect of over 50% in size
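TbPYK + substrate in 50 mM TEA pH 7.2, 100 mM KCl, 10 mM MgCl2, 0.05% BSA, 0.01% Tween-20; cpd pinned; ADP 130 uM final; 45 min RT; Kinase-Glo Plus 10 min; luminescence endpoint.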
CHX counter: Cycloheximide Counterscreen for Small Molecule Inhibitors of Shiga Toxin; max response, %; cell reporter, cycloheximide protein synthesis inhibition counterscreen; actives 12% (n = 300,000); AID 2314, 2010; in the data active = max response mostly above about 13%, no sharp cut-off; inactive = mostly below about 14%; note: read at 38.3 µM for the half of the compounds with a filed dose; 0% is about no effect
LmPK inh: qHTS Assay for Inhibitors of Leishmania Mexicana Pyruvate Kinase (LmPK) | Potency, µM (titrated, usually from 57.5 µM), inactives show at the highest dose activity change, negative = inhibition, usual class: inhibitors | Q27686 | purified LmPK, Kinase-Glo ATP luminescence, 1 h | actives 0.37% (n = 290,000) | AID 1721, 2009; note: potency is the fitted concentration of half-maximal effect; % is set by controls: 0 for no effect and ±100 for the full control effect
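Purified LmPK (0.1 nM) with 0.5 mM PEP and 0.1 mM ADP in imidazole buffer pH 7.2 with MgCl2/KCl, 1 h at room temperature. ATP formed was read by luciferase luminescence and normalized to no-enzyme and uninhibited controls.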
Sm TGR inh: qHTS Assay for the Inhibitors of Schistosoma Mansoni Peroxiredoxins; purified TGR, DTNB reduction, TNB absorbance 405 nm; Potency, µM (series often up to 114 µM), inactives show at the top dose activity change, negative = inhibition, hits mostly inhibitors; AID 485364, 2010; actives 3% (n = 360,000); Schistosoma mansoni thioredoxin glutathione reductase (TGR), Q962Y6; note: potency is the fitted concentration of half-maximal effect; % is set by controls: 0 for no effect and ±100 for the full control effect; nearly all actives have a fitted effect of over 60% in size
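First, TGR (20 nM dispensed) and NADPH were mixed with compound. Second, a 15 min room-temperature incubation followed. Third, further NADPH and then DTNB were added to start the reaction. Finally, TNB absorbance was monitored kinetically.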
FBPA Giardia inh: qHTS Assay for Inhibitors of Fructose-1,6-bisphosphate Aldolase from Giardia Lamblia; actives 0.71% (n = 290,000); Potency, µM (top dose mostly 59.6 µM), without a hit: top-dose activity, negative = inhibition, actives largely listed as inhibitors; AID 2451, 2010; purified Giardia FBPA; A8B2U2; note: potency is the fitted concentration of half-maximal effect; % is set by controls: 0 for no effect and ±100 for the full control effect; nearly all actives have a fitted effect of over 55% in size
Target sequence (A8B2U2 whole entry, looked up): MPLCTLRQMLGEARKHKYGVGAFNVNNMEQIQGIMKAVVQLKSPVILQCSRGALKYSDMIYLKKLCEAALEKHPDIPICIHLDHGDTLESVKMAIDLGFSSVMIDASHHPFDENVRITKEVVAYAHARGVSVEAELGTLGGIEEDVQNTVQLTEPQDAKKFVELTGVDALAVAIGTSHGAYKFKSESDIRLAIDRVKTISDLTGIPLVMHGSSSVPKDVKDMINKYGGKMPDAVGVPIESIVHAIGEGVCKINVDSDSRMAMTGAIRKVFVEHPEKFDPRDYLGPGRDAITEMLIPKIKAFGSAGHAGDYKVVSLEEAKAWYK
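40 nM FBPA preincubated 10 min at RT with compound (up to 57.5 uM final), then substrate plus GAPDH/TPI/NAD/arsenate coupling and diaphorase/resazurin added. Fluorescence read after 20 min at RT, 525/598 nm.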
Shiga toxin inh: A qHTS for Small Molecule Inhibitors of Shiga Toxin | AID 2315, 2010 | inhibition, % at 38.7 µM | Vero cells, Shiga toxin protein synthesis inhibition reporter | actives 9.2% (n = 290,000); in the data active = inhibition mostly above about 28%, no sharp cut-off; inactive = mostly below about 43%; note: 0% is about no effect
* hit, by the source's call; ? = inconclusive; . = not tested or not shown; + = active, no number; [ ] = dose if it differs, or a comment. Unless noted, calls come from the whole dose curve; as a rule, active = well fitted curve in the direction sought with a large enough effect; inconclusive = small, poorly fitted or top-dose-only effect, or another doubt; inactive = no such curve, though single readings can be large; an effect the other way counts as inactive or inconclusive.

SMILES	TbPYK inhibitor	CHX counter	LmPK inh	Sm TGR inh	FBPA Giardia inh	Shiga toxin inh
CCOC(=O)c1c(C)[nH]c(C)c1S(=O)(=O)N1CCC(C(=O)NCc2ccc(N(C)C)cc2)CC1	-10%	.	.	0%	.	.
COC(=O)CSc1nc2cc(OC)ccc2cc1C#N	6%	53*	1%	14%	7%	68*
CCOc1ccc(CNS(=O)(=O)c2ccc(-c3coc(C)n3)cc2)cc1OC	-6%	.	.	3%	.	.
C/C(=N\NC(=O)COc1ccc(C#N)cc1)c1ccc(N2CCOCC2)cc1	-5%	6	0%	-2%	8%	26*
Cc1cc(C(=O)NC(C)c2ccc3c(c2)OCO3)cs1 (stereo not drawn)	-3%	10	-1%	1%	-10%	-14
Cc1cc(=O)oc(C)c1C(=O)NCCCN1CCN(c2ccccc2F)CC1	6%	-1	2%	35µM*	0%	9
CCC/C=C(\CCC)C(NC(=O)c1ccccc1)c1ccc(C(=O)OC)cc1 (stereo not drawn)	.	.	.	.	-1%	.
COc1ccccc1C(=O)Nc1ccc2c(c1)nc1n2CCSC1	-6%	24*	-9%	-1%	-9%	60*
Cc1nc(Nc2ccc(Cl)c(Cl)c2)sc1C(=O)Nc1ccccc1	?	25*	3%	-20%	-17%	-28
COc1ccc(CC(=O)Nc2nnc(C(C)C)s2)cc1	-6%	19*	4%	1%	5%	29
CN(Nc1cccc(Cl)c1)c1cccc(Cl)c1	5%	.	.	.	.	.
Nc1nc2ccccc2n1/N=C/c1ccc2c(c1)OCO2	8%	32*	-25%	10%	-6%	91*
CC(/C=C/c1ccco1)=N\NC(=O)CNc1cccc(C)c1	-2%	-2	3%	-15%	-8%	29
COc1ccc(CNC(=O)C2=CC(c3ccc(C)cc3)=NS(=O)(=O)N2C)cc1	-3%	-2	-5%	10%	-10%	2
O=C(NCCc1ccc(Cl)cc1)c1cc2ccccn2n1	1%	25*	-1%	-3%	0%	60
O=C(COC(=O)c1cccc(S(=O)(=O)NCc2ccccc2)c1)c1ccccc1	-6%	19*	2%	-1%	3%	57*
O=Cc1ccc(Sc2nnc(-c3ccccc3)o2)c([N+](=O)[O-])c1	0%	-3	6%	11µM*	-29%	-18
COCCn1c(C)cc(C(=O)COc2ccc(C)nc2[N+](=O)[O-])c1C	-20%	18	2%	-24%	-12%	57
CSc1ncc(/C=C2/C(=O)NC(=O)N(c3ccc(C)cc3)C2=O)cn1	-27%	8	2%	2.5µM*	0%	-12
CS(=O)(=O)c1ccc([C@H](O)[C@H](CF)NC(=O)C(Cl)Cl)cc1	6%[33.2 µM]	.	.	.	1%[21.7 µM]	.
O=C(Nc1ccc(-c2nc3ncccc3o2)cc1)c1ccco1	-26%	27*	-1%	20µM*	0%	66*
CC(C)c1ccc(NC(=O)COc2ccccc2)cc1	0%	49*	-1%	-11%	3%	62*
c1ccc(-c2nnsc2-c2ncc[nH]2)cc1	-1%	-2	1%	3%	2%	10
CCCCC[C@@H]1C=C(C(=O)O)[C@H](c2ccc(Br)cc2)N1S(=O)(=O)c1ccc(C)cc1	-1%	.	.	.	.	.
Cn1nnnc1SCc1csc(Nc2ccccc2)n1	1%	28*	6%	-44%	-17%	123*
SMILES	TbPYK inhibitor	CHX counter	LmPK inh	Sm TGR inh	FBPA Giardia inh	Shiga toxin inh
N#C/C(=C\c1cccs1)c1nc2ccccc2[nH]1	-3%	32*	-10%	-12%	-13%	107*
CCSc1ccc([C@@H]2[C@@H]3C(=O)N(CC)C(=O)[C@@H]3[C@]3(C(=O)OC)CCCN23)cc1	-1%	.	.	35µM*	.	.
COC(=O)[C@@]1(O)C[C@@H]2O[C@@]1(C)n1c3ccccc3c3c4c(c5c6ccccc6n2c5c31)C(=O)NC4	.	-3	.	.	6%	-12
COc1ccc(O[C@H]2C=C[C@@H](c3ccccc3)O[C@H]2COC(=O)CC/C(C)=N\OC[C@@H](C)[C@H](OCc2ccccc2)C(C)C)cc1	.	.	.	.	0%[12.9 µM]	.
CSc1nnc(-c2sc(-c3ccccc3)nc2C)n1C	-9%	12*	-5%	6%	0%	55
O=C(c1ccc([N+](=O)[O-])cc1)n1nc(-c2ccccc2)nc1NCc1ccccc1	-2%	47*	1%	8%	-1%	69*
COc1ccc(C(=O)CSc2n[nH]c(C)n2)cc1[N+](=O)[O-]	-14%	11	1%	4%	-16%	-9
Cc1nc(C(=O)NNC(=O)c2cccc(Cl)c2)c(C(F)(F)F)o1	0%	-1	2%	?	?	-3
CCOc1ccc(OCC)c(NC(=O)C2CCN(c3nnc(-n4cccc4)s3)CC2)c1	3%	.	.	11%	.	.
O=c1cc(CN2CCN(c3ccccc3F)CC2)c2ccccc2o1	5%	.	.	.	.	.
O=C1/C(=C/c2cccs2)NC(=S)N1C1CC1	-18%	15	4%	2%	-11%	+
O=C(O)C1CCCC[C@H]1C(=O)Nc1ncc([N+](=O)[O-])s1 (stereo partly drawn)	-6%	.	.	4%	.	.
c1ccc(CN2CCN(c3nc4ccccc4s3)CC2)cc1	-3%	53*	1%	7%	15%	96*
CCCCC1=NN(C(=O)c2cocc2C)C(O)(C(F)(F)F)C1 (stereo not drawn)	0%	20*	3%	-8%	4%	32*
COc1ccc(C=C2Cc3ccccc3C2=O)cc1	-10%	.	.	.	.	.
COc1cccc2cc(C(C)=O)oc12	-1%	-2	-3%	-4%	-1%	-5
CN(C(=O)Cn1nc(Cl)ccc1=O)C1CCCN(Cc2ccccc2F)C1 (stereo not drawn)	-1%	-2	1%	0%	.	-15
Cc1ccc(C(=O)n2c(-c3ccccc3)cnc2SCC(=O)Nc2ccccc2)cc1	-5%	15*	2%	-10%	4%	-3
CS(=O)(=O)c1ccccc1C(=O)Nc1ccc(-c2nc3ccccc3o2)cc1	-23%	31*	7%	-17%	-2%	65*
CCC(=O)N1CCCC(C)(C(=O)Nc2ccc(C)c(C)c2)C1 (stereo not drawn)	1%	.	.	.	.	.
CC(C)C(=O)c1cn(CC(=O)NCc2ccco2)c2ccccc12	6%	30*	3%	0%	3%	58*
